In the library only some 2.5% were active in any assay of this set; here they are far more common.
D2 PAM-1 = positive allosteric modulators of human D2 dopamine receptor. P14416. DiscoveRx D2 beta-arrestin cells, luminescence, 90 min; 100% = 57 uM dopamine signal. potentiation, % (no concentration beside the values). 0.23% of 360,000 active. AID 624464; in the data active means potentiation above about 50%
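PathHunter D2 cells, attached overnight at 37 deg C, received compound in DMSO plus dopamine at EC20 (50 nM final) for 90 min at 37 deg C. Beta-arrestin recruitment was read as luminescence after 1 h with detection reagent at ambient temperature.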
D2 ag-1 = activates the human D2 dopamine receptor. 0.53% of 340,000 active. activation, % at 2 µM. AID 485358. HEK293 T-REx D2 cells, calcium flux agonist mode. P14416;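 active means activation over 3 SD above normal in the single-dose calcium agonist read, cut at about 30% in these data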; further: 0% is about no effect
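Tetracycline-induced HEK293 T-REx cells with force-coupled D2 receptor, plated overnight at 30 C, loaded with no-wash calcium dye. After a 10 s baseline, compound was pin-added and calcium flux read kinetically for 180 s; calcium rises flagged agonists.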
D2 antag = antagonists of human D2 dopamine receptor; P14416; HEK293 TREx D2 cells, calcium flux, dopamine EC80; inhibition, % at 10 µM; 2% of 340,000 active; AID 485344; in the data active means inhibition above about 30%; inactive means below that, where a call was filed; further: 0% is about no effect
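Dopamine at EC80 is the agonist stimulus; test compounds precede it by 180 s. Calcium flux read kinetically in a force-coupled, inducible HEK293 T-REx D2 cell line.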
D2 PAM-2 = D2 dopamine receptor (human) potentiation; AID 485347; potentiation, % at 10 µM; P14416; 0.34% of 340,000 active; HEK293 T-REx D2, calcium flux, EC20 dopamine potentiation;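 active means potentiation over 3 SD above the plate norm, cut at about 30% in these data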; further: 0% is about no effect
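Potentiation of an EC20 dopamine calcium response measured kinetically over 180 s, after a preceding 180 s compound-only read flagging agonists. Cells: inducible Hek293 Trex D2 line, 4000/well, cultured overnight at 30 C before dye loading.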
Anesthetic bind = binds horse apoferritin like a general anesthetic | apoferritin/1-aminoanthracene competitive binding, fluorescence | 0.074% of 350,000 active | Potency, µM (titrated, usually from 77.5 µM), without a hit: at the top dose activity change, negative = displacement, actives largely listed as inhibitors | AID 485281 | P02791; active means well fitted inhibition curve with a large enough effect; further: potency means the concentration at half of the fitted maximal effect; on the % scale 0 is the no-effect control and ±100 the full control effect; nearly all actives have a fitted effect of over 20% in size
Target sequence (P02791 2-175 limits assumed): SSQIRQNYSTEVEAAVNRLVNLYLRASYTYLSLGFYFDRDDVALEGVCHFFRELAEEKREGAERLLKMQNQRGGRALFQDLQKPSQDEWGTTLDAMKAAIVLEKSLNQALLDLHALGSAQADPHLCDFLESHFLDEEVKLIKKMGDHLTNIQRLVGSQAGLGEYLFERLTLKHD
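Horse-spleen apoferritin (10 uM) in 50% saturated 1-aminoanthracene in PBS was incubated 10 min at room temperature with compound. Fluorescence (ex 380, em 535 nm) was normalized to free and bound 1-AMA, with concentration-response fitted by a four-parameter Hill equation.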
D2 ag-2 = agonists of human D2 dopamine receptor (beta-arrestin); P14416; DiscoveRx PathHunter D2 beta-arrestin, luminescence, 90 min; 100% = 57 uM dopamine signal; activation, % (no concentration beside the values); 0.084% of 360,000 active; in the data active means activation above about 40%
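Agonist mode: compounds alone added to overnight-plated D2 PathHunter cells for 90 min at 37 C, with 57 uM final dopamine (EC100) defining full response. Beta-arrestin recruitment detected by chemiluminescent reagent, read after 1 h at ambient temperature.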
* = called active by the depositor.

What do the screens show for `COC(=O)c1c(C)oc(C)c1S(=O)(=O)N(C)C1CCCCC1`?
D2 PAM-1: -2; D2 ag-1: 1; D2 antag: -13; D2 PAM-2: -8; Anesthetic bind: -6%; D2 ag-2: 0

Results for Nc1c(N(CCC2=CCCCC2)C(=O)COc2ccc(F)cc2)c(=O)[nH]c(=O)n1Cc1ccccc1 ?
D2 PAM-1: -3; D2 ag-1: 1; D2 antag: -13; D2 PAM-2: -9; D2 ag-2: 0

What do the screens show for `Cc1n[nH]c(=O)c2c1nnn2Cc1ccccc1Cl`?
D2 PAM-1: -8; D2 ag-1: 0; D2 antag: 58*; D2 PAM-2: -7; Anesthetic bind: -1%; D2 ag-2: -1

What do the screens show for `CCc1ccc(-c2[nH]nc3nc(-c4ccc(OC)cc4)cc(C(=O)NCCc4ccc(OC)c(OC)c4)c23)cc1`?
D2 ag-1: 0; D2 PAM-2: 8; Anesthetic bind: -14%

Results for Cc1coc2c1c(C)cc1oc(=O)c(Cc3ccccc3)c(C)c12 ?
D2 PAM-1: 11; D2 ag-1: 1; D2 antag: 43*; D2 PAM-2: -2; Anesthetic bind: -6%; D2 ag-2: -1

Results for CCCNS(=O)(=O)c1cccc(C(=O)OCc2cc(=O)oc3cc(OC)ccc23)c1 ?
D2 PAM-1: 5; D2 ag-1: -2; D2 antag: -1; D2 PAM-2: 6; Anesthetic bind: inconclusive; D2 ag-2: 3

Results for COC(=O)c1nn(-c2cccc(C)c2)c2nnc(Cc3ccccc3)c(=O)n12 ?
D2 PAM-1: 11; D2 ag-1: 0; D2 antag: 63*; D2 PAM-2: -12; Anesthetic bind: -20%; D2 ag-2: 5

Results for Cc1ccc(Cl)cc1Nc1nc(-c2sc(NC(=O)c3cccc(Cl)c3)nc2C)cs1 ?
D2 ag-1: -1; D2 antag: 8; D2 PAM-2: 7; Anesthetic bind: 9%

How did C=CCn1c(C)cc(C(=O)CSc2nnc(-c3cccc(S(=O)(=O)N(CC)CC)c3)o2)c1C do in these assays?
D2 PAM-1: -12; D2 ag-1: 0; D2 antag: -20; D2 PAM-2: 39*; Anesthetic bind: 6%; D2 ag-2: -3

Results for COc1ccc(C(CNC(=O)C(CCSC)NC(=O)c2ccccc2Cl)N2CCCCC2)cc1 (configuration not stated) ?
D2 PAM-1: -17; D2 ag-1: 1; D2 antag: 41*; D2 PAM-2: -5; D2 ag-2: -3

Results for Cc1c(NC2=C(Cl)C(=O)N(c3ccccc3)C2=O)c(=O)n(-c2ccccc2)n1C ?
D2 PAM-1: -10; D2 ag-1: 1; D2 antag: 38*; D2 PAM-2: 1; Anesthetic bind: -23%; D2 ag-2: -2

Results for CCC(=O)c1ccc(OCC(=O)OCC(=O)NC2CCCCCCC2)cc1 ?
D2 PAM-1: 1; D2 ag-1: -1; D2 antag: -20; D2 PAM-2: 15; Anesthetic bind: 5.6µM*; D2 ag-2: 2

Results for O=C(Cn1ccc([N+](=O)[O-])n1)N1CCc2ccccc21 ?
D2 PAM-1: 3; D2 ag-1: 0; D2 antag: 2; D2 PAM-2: -6; Anesthetic bind: -20%; D2 ag-2: 6

How did CC1Cc2ccccc2N1C(=O)COC(=O)c1ccc([N+](=O)[O-])o1 (configuration not stated) do in these assays?
D2 PAM-1: 58*; D2 ag-2: 12

Results for CCCOc1ccc(C(=O)NCC(c2cccs2)N(C)C)cc1 (configuration not stated) ?
D2 PAM-1: -1; D2 ag-1: -1; D2 antag: 14; D2 PAM-2: -10; Anesthetic bind: -4%; D2 ag-2: -2

How did CCC(=O)N1CCCc2cc(S(=O)(=O)N3CCN(c4ccccc4F)CC3)ccc21 do in these assays?
D2 PAM-1: -7; D2 ag-1: 1; D2 antag: 25; D2 PAM-2: -4; Anesthetic bind: -11%; D2 ag-2: 0

Results for Nc1c2c(nc3ccc(Br)cc13)N(C1CCCCC1)CC2 ?
D2 ag-1: 0; D2 antag: 74*; D2 PAM-2: -21; Anesthetic bind: -17%

Screening data: PubChem, National Center for Advancing Translational Sciences (NCATS)
